Results taken from PubChem BioAssay (NCATS).
Values joined by “and” are separate entries in the source; they are usually repeats but may differ in a detail not shown here. Identical values can stand only once. Records with an inconclusive call do not appear. Active and inactive are the calls of the source. Unless noted, calls come from the whole dose curve; as a rule, active = well fitted curve in the direction sought with a large enough effect; inconclusive = small, poorly fitted or top-dose-only effect, or another doubt; inactive = no such curve, though single readings can be large; an effect the other way counts as inactive or inconclusive.

Tests used:
[1] = Cell Viability - HepG2 (AID 433; calls by dose curve;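 note: potency is the fitted concentration of half-maximal effect; cells exposed to compound for 40 hours; potency for ATP loss meaning cytotoxicity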); conditions: qHTS
Procedure, shortened: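 Cytotoxicity read as ATP loss (CellTiter-Glo luminescence) after 40 hr compound exposure of HepG2, 1500 cells/well, 37 °C. AC50 by Hill equation; 0% set by DMSO, 100% inhibition by 100 uM tamoxifen.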

[2] = Cell Viability - Renal Proximal Tubule (AID 545);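 note: cells exposed to compound for 40 hours; 0% = DMSO only and -100% = 100 µM tamoxifen; nearly all actives have a fitted effect of over 40% in size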
Procedure, shortened: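 Viability taken as intracellular ATP (CellTiter-Glo luminescence) after 40 hr, 37 °C compound treatment of primary proximal tubule cells from rat kidney, 1000 cells/well; Hill-equation fits of qHTS concentration-response data gave AC50.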

[3] = Cellular Toxicity (caspase-3) HUV-EC-C (AID 656);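 note: 0% = DMSO basal and 100% = 100 µM tamoxifen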
Procedure, shortened: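 Luminescent Caspase-Glo 3/7 readout after 16 h, 37 °C compound exposure of HUV-EC-C endothelial cells, 1000 per well, complete medium. AC50 derived by Hill fitting, with DMSO as baseline and 100 uM tamoxifen as full activation.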

[4] = Cellular Toxicity (caspase-3) SHSY5Y (AID 657)
Procedure, shortened: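 Luminescent Caspase-Glo 3/7 read-out, 1 hr room temperature, follows 16 hours of compound treatment of SH-SY5Y cells at 37 °C. Normalization: DMSO basal, 10 uM staurosporine as 100%; AC50 values from Hill-equation concentration-response fits.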

[5] = Cellular Toxicity (caspase-3) MRC-5 (AID 659);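 note: 0% = DMSO basal and 100% = 10 µM staurosporine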
Procedure, shortened: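 Luminescence from caspase-cleaved aminoluciferin substrate (Caspase-Glo 3/7, 1 hr RT) reports caspase 3/7 activity in MRC-5 lung fibroblasts after 16 hr compound exposure. Normalized to DMSO basal and 10 uM staurosporine as 100%; AC50 from Hill fits.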

[6] = molecular target: Cytochrome P450 3A4 (Homo sapiens) (UniProt P08684); test: qHTS Assay for Inhibitors and Substrates of Cytochrome P450 3A4 (AID 884); note: nearly all actives have a fitted effect of over 50% in size; note: potency is the fitted concentration of half-maximal effect
Cytochrome P450 3A4 (Homo sapiens), sequence (P08684 whole entry, looked up): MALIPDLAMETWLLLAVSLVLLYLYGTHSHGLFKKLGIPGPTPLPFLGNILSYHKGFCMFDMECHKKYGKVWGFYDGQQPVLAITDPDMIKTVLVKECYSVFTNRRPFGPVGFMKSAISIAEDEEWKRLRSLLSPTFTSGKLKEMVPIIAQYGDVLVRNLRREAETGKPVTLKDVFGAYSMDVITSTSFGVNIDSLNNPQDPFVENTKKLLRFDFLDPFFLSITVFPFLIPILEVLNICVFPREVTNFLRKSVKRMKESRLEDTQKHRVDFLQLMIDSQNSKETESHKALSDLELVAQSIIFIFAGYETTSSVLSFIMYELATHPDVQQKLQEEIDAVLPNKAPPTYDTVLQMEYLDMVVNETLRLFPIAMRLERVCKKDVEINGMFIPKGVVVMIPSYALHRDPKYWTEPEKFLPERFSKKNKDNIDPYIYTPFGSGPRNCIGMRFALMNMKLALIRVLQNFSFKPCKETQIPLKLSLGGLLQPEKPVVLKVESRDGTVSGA
Procedure, shortened: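 20 nM human CYP3A4 with 25 uM Luciferin-PPXE (at KM) in 200 mM KPO4, preincubated 10 min with compound; NADPH regeneration started a 60 min RT reaction. Luciferin detected by luminescence, normalized to 57 uM ketoconazole as full inhibition.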

[7] = MultiTox-Fluor Cytotoxicity Assay - LYMP1-002 - Live Cells (AID 955); note: % is set by controls: 0 for no effect and ±100 for the full control effect
Procedure, shortened: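 Human lymphoblastoid LYMP1-002 cells, 2500/well, treated 16 h at 37 C in complete medium. Live-cell protease activity via GF-AFC fluorescence (Ex/Em 405/510) after 60 min reagent incubation; AC50 from Hill fits.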

[8] = Cell Viability - LYMP1-003 - Assay at 24 hr (AID 963);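 note: plate controls were DMSO only for no effect and tetraoctylammonium bromide positive control for full effect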
Procedure, shortened: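 Human lymphoblastoid LYMP1-003 cells, 2500/well, treated 24 h at 37 C in complete medium. Viability read as intracellular ATP by CellTiter-Glo luminescence after 30 min at room temperature; AC50 from Hill-equation fits of qHTS concentration-response.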

[9] = Cell Viability - LYMP2-009 (AID 968); note: nearly all actives have a fitted effect of over 55% in size; note: potency is the fitted concentration of half-maximal effect
[10] = Cell Viability - LYMP2-017 (AID 972); note: nearly all actives have a fitted effect of over 55% in size; note: potency is the fitted concentration of half-maximal effect
Procedure, shortened: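 LYMP2-017 human lymphoblastoid cells (2500/well) settled 5 hr at 37 C, then exposed to compound 24 hr at 37 C in complete medium. Viability taken as intracellular ATP by CellTiter-Glo luminescence after 30 min at RT; AC50 from Hill fits.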

[11] = Cell Viability - LYMP2-025 (AID 976);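 note: series mostly up to about 92 µM; plate controls were DMSO only for no effect and tetraoctylammonium bromide control for full effect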
Procedure, shortened: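 Human lymphoblastoid LYMP2-025 cells, 2500/well, exposed 24 h at 37 C in complete medium in 1536-well qHTS. Viability as cellular ATP by CellTiter-Glo luminescence; AC50 from Hill fits of concentration-response data.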

[12] = Cell Viability - LYMP2-012 (AID 982);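 note: cellular ATP by luciferase luminescence where a drop means cytotoxicity; cells exposed to compound for one day before reading; nearly all actives have a fitted effect of over 55% in size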; note: potency is the fitted concentration of half-maximal effect
[13] = Cell Viability - LYMP2-016 (AID 984); note: nearly all actives have a fitted effect of over 55% in size; note: potency is the fitted concentration of half-maximal effect
Procedure, shortened: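 Cytotoxicity was scored by luminescent ATP content (CellTiter-Glo) after 24 h compound exposure at 37 C of a human lymphoblastoid line at 2500 cells/well. Concentration-response data were fitted to the Hill equation for AC50.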

[14] = Cell Viability - LYMP1-002 - Assay at 40 hr (AID 994); note: nearly all actives have a fitted effect of over 60% in size; note: potency is the fitted concentration of half-maximal effect
Procedure, shortened: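 LYMP1-002 human lymphoblastoid cells (2500/well, complete medium) were treated with compounds for 40 hr at 37 C. Intracellular ATP was measured by CellTiter-Glo luminescence, and AC50 values came from Hill-equation fits of concentration-response data; tetraoctylammonium bromide was the positive control.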

[15] = qHTS Assay for Identification of Small Molecule Inducers of Hypoxia Response (AID 2120; active = well fitted curve in the direction sought with a large enough effect in the signal ratio, with a control signal flat, not every such curve was filed as active; the % refers to the signal ratio; note: 0% is about no effect)
Procedure, shortened: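 HRE-bla ME-180 cells in Opti-MEM with 0.5% dialyzed FBS, pre-plated 4-5 h, then compound titration for 17 h at 37 degrees Celsius. CCF4 loaded 2.5 h at room temperature; 460/530 nm ratio gave %Activity and AC50 for induction.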

[16] = qHTS assay for small molecule antagonists of retinoid X receptor alpha signaling (AID 588546); conditions: HEK293T RXRa-UAS-bla, beta-lactamase ratio, antagonist mode; measured here: W530 green channel, cytotoxicity proxy;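 note: cells stimulated with 9-cis-retinoic acid as agonist; % is set by controls: 0 for no effect and ±100 for the full control effect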
Procedure, shortened: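 Beta-lactamase reporter inhibition, read as CCF4 fluorescence ratio (ex 405, em 460/530 nm) after 2 h at RT. HEK293T UAS-bla cells, 2500/well, were stimulated with 9-cis-RA at 500 or 100 nM final alongside test compound for 18 h at 37 C.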

[17] = qHTS assay for environmental chemicals that activate the Aryl hydrocarbon Receptor (AhR) signaling pathway (AID 651777); conditions: 1A2-DRE human hepatoma cells, luciferase, 24 h; activation: stronger effect = higher value; note: nearly all actives have a fitted effect of over 15% in size; note: potency is the fitted concentration of half-maximal effect; for activation: % of control where 0% means no effect
Procedure, shortened: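 Quantitative HTS in stably transfected human liver-derived cells whose luciferase gene sits downstream of the CYP1A2 promoter and dioxin response element. After 24 hr exposure at 37 C, One-Glo luminescence was measured.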

[18] = molecular target: Peroxisome proliferator-activated receptor alpha (Homo sapiens) (UniProt Q07869); test: qHTS assay for small molecule agonists of the peroxisome proliferator-activated receptor alpha (PPARalpha) signaling pathway (AID 651778); conditions: PathHunter PPARalpha complementation, chemiluminescence, 6 h; stronger effect = higher value; note: % of control where 0% means no effect
Peroxisome proliferator-activated receptor alpha (Homo sapiens), sequence (Q07869 whole entry, looked up): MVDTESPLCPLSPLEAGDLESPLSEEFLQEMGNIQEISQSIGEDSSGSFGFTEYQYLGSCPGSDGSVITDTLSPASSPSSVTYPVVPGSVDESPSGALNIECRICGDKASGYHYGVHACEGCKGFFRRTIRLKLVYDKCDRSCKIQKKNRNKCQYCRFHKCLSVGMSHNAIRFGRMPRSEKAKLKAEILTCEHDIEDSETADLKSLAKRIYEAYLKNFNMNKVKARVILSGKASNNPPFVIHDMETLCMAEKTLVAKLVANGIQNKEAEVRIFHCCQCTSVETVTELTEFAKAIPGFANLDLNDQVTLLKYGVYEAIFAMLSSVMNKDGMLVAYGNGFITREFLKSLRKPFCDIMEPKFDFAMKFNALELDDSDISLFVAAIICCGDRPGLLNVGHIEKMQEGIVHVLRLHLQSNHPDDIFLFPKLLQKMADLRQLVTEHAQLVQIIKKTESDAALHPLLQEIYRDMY
Procedure, shortened: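 Cells plated at 2,000/well and held overnight at 37 C, 5% CO2, then compound added by pin tool for 6 hr; after PathHunter detection reagent and 60 min at room temperature, chemiluminescence from enzyme complementation was read.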

[19] = qHTS assay for small molecule agonists of the antioxidant response element (ARE) signaling pathway measured by Nrf2-dependant transcriptional activity - cell viability counter screen (AID 720653; active = well fitted curve in the direction sought with a large enough effect in the repeat runs; an effect the other way counts as inactive or inconclusive; note: % is set by controls: 0 for no effect and ±100 for the full control effect); conditions: ARE-bla HepG2 viability, CellTiter-Glo ATP luminescence, 16 h; stronger effect = lower value
Procedure, shortened: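 ARE-bla HepG2 cells (2,000/well) rested 5 hrs at 37C/5% CO2, then exposed to compounds in DMSO for 16 hrs. Viability was read in the same wells as intracellular ATP by luminescence, 30 min at room temperature after reagent addition.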

[20] = Cell Viability - LYMP2-004 (AID 966); note: nearly all actives have a fitted effect of over 65% in size; note: potency is the fitted concentration of half-maximal effect
Procedure, shortened: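 Lymphoblastoid LYMP2-004 cells, 2500 per well, were preincubated for 5 hr and then treated with compound for 24 h at 37 C in complete medium. Viability was read as cellular ATP by CellTiter-Glo luminescence, and AC50 values were taken from Hill fits to concentration-response data.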

C(CCOCC1CO1)COCC1CO1 (centres undefined)
inactive: Potency [1] > 92 µM | outcome [2] | outcome [3] | outcome [4] | outcome [5] | Potency [6] | outcome [7] | outcome [8] | Potency [9] | Potency [10] | Potency [11] | Potency [12] | Potency [13] | Potency [15] | activation [17] 0.374% | max response [18] -0.765% | max response [19] 15.2%
active: Potency [14] 39.8 µM
5.96%: max response [16]

CCOP(=S)(OCC)Oc1nc(Cl)c(Cl)cc1Cl
inactive: Potency [1] > 92 µM | outcome [2] | outcome [3] | outcome [4] | outcome [5] | outcome [7] | outcome [8] | Potency [20] | Potency [9] | Potency [10] | Potency [11] | Potency [12] | Potency [13] | Potency [14] | Potency [15] | activation [17] 12% | max response [18] 0.508% [middle of 4 runs] | max response [19] 0.0448% [middle of 4 runs]
active: Potency [6] 5.01 µM
-8.45% [middle of 4 runs]: max response [16]

Cc1cc(-c2cc(C)c(N)c(C)c2)cc(C)c1N
active: Potency [6] 25.1 µM | Potency [17] 10 µM
inactive: Potency [1] > 92 µM | outcome [2] | outcome [3] | outcome [4] | outcome [5] | outcome [7] | outcome [8] | Potency [20] | Potency [9] | Potency [10] | Potency [11] | Potency [12] | Potency [13] | Potency [14] | Potency [15] | max response [18] -3.9% | max response [19] -5.77%
-0.244%: max response [16]

Oc1c(Cl)c(Cl)cc(Cl)c1Cl
inactive: Potency [1] > 92 µM | outcome [3] | outcome [4] | outcome [5] | Potency [6] | outcome [7] | outcome [8] | Potency [20] | Potency [9] | Potency [10] | Potency [11] | Potency [12] | Potency [13] | Potency [14] | Potency [15] | activation [17] 0.522% | max response [19] -2.21%
-8.85%: max response [16]

CCN(N=O)C(N)=O
inactive: Potency [1] > 92 µM | outcome [2] | outcome [3] | outcome [4] | outcome [5] | Potency [6] | outcome [7] | outcome [8] | Potency [20] | Potency [9] | Potency [10] | Potency [11] | Potency [12] | Potency [13] | Potency [14] | Potency [15] | activation [17] 0.0477% | max response [18] 1.39% | max response [19] 1.02%
-10.6%: max response [16]

N#CCCCCC#N
-2.9%: max response [16]
inactive: Potency [1] > 92 µM | outcome [2] | outcome [3] | outcome [4] | outcome [5] | Potency [6] | outcome [7] | outcome [8] | Potency [20] | Potency [9] | Potency [10] | Potency [11] | Potency [12] | Potency [13] | Potency [14] | Potency [15] | activation [17] 0.486% | max response [18] -1.89% | max response [19] 5.3%

c1ccc(Nc2ccc(Nc3ccccc3)cc2)cc1
-12.1%: max response [16]
inactive: Potency [1] > 92 µM | outcome [3] | outcome [4] | outcome [5] | Potency [6] | outcome [7] | outcome [8] | Potency [20] | Potency [9] | Potency [10] | Potency [11] | Potency [12] | Potency [13] | Potency [14] | Potency [15] | max response [18] -0.732% | max response [19] -13.9%

CN1CSC(=S)N(C)C1
inactive: Potency [1] > 92 µM | outcome [2] | outcome [3] | outcome [4] | outcome [5] | Potency [6] | Potency [15] | activation [17] -0.101% and -0.0706% | max response [18] -4.77% and -6.32% | max response [19] -1.99% and -0.305%
active: Potency [20] 31.6 µM | Potency [9] 31.6 µM | Potency [10] 25.1 µM | Potency [12] 25.1 µM | Potency [13] 39.8 µM
5.73%: max response [16]

CN(C)C(=O)Nc1ccc(Cl)cc1
-7.13% and -6.88%: max response [16]
inactive: Potency [1] > 92 µM | outcome [2] | outcome [3] | outcome [4] | outcome [5] | Potency [6] | outcome [7] | outcome [8] | Potency [20] | Potency [9] | Potency [10] | Potency [12] | Potency [13] | Potency [14] | Potency [15] | activation [17] 1.83% and 5.75% | max response [18] -3.6% and -1.79% | max response [19] -16.9% and 1.13%

C=CC#N
inactive: Potency [1] > 92 µM | outcome [2] | outcome [3] | outcome [4] | outcome [5] | Potency [6] | outcome [7] | outcome [8] | Potency [20] | Potency [9] | Potency [10] | Potency [11] | Potency [12] | Potency [13] | Potency [14] | Potency [15] | activation [17] 2.03% | max response [18] -1.02% | max response [19] 7.55%
-3.06%: max response [16]

CC(C)C#N
inactive: Potency [1] > 92 µM | outcome [2] | outcome [3] | outcome [4] | outcome [5] | Potency [6] | outcome [7] | outcome [8] | Potency [20] | Potency [9] | Potency [10] | Potency [11] | Potency [12] | Potency [13] | Potency [14] | Potency [15] | activation [17] 0.256% | max response [18] 2.25% | max response [19] 1.74%
-7.48%: max response [16]

N#CC(Br)Br
inactive: Potency [1] > 92 µM | outcome [2] | outcome [3] | outcome [4] | outcome [5] | Potency [6] | outcome [7] | outcome [8] | Potency [20] | Potency [11] | Potency [13] | Potency [14] | Potency [15] | activation [17] 1.38% | max response [18] -1.13% | max response [19] -8.42%
active: Potency [9] 50.1 µM | Potency [10] 39.8 µM
-2.67%: max response [16]
